# Assay outcomes as filed in PubChem BioAssay.
# Rows were chosen to be rich in hits. Some 4.5% of all compounds tested hit in one or more screens of this group.
# hgDAF12 agonist = activates the H. glycines DAF-12 receptor ligand-binding domain; HEK293 GAL4-hgDAF12 UAS-luciferase reporter, agonist luminescence; normalized to butyrate control; activation, % at 6.8 µM; hit rate 1.8% among 370,000; AID 687014;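 active = activation above a cutoff set at the mean of all screened compounds plus 3 SD, cut at about 10% in these data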;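 also: 0% = DMSO wells and 100% = sodium butyrate wells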
# DAX1 inh-1 = blocks DAX1 repression of SF-1 activated StAR promoter; HEK293T StAR-luciferase reporter, SF-1/DAX-1 repression relief; inhibition, % at 6.8 µM; hit rate 1.1% among 370,000;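 active = inhibition above the mean over all tested compounds plus 3 SD, cut at about 3.6% in these data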;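 also: 0% = DAX-1 cells with DMSO and 100% = cells lacking DAX-1 with DMSO; higher inhibition means more luminescence from relief of DAX-1 repression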
# ssDAF12 agonist = activates DAF-12 receptor from parasite S. stercoralis | HEK293 ssDAF-12/GRIP1 lit1-tk-luc reporter, luminescence; % of 3 µM dafachronic acid response | hit rate 1% among 370,000 | activation, % at 6.8 µM;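 active = activation above the mean over all tested compounds plus 3 SD, cut at about 0.9% in these data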;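 also: 0% = DMSO-only wells and 100% = 3 µM delta7-dafachronic acid wells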
# DAX1 inh-2 = inhibitors of human orphan nuclear receptor DAX1 (NR0B1); AID 504766; P51843; HEK293 Gal4-DAX1 luciferase reporter, luminescence; hit rate 0.99% among 340,000; inhibition, % at 6.75 µM;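 active = inhibition above the mean over all tested compounds plus 3 SD, cut at about 4.2% in these data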;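 also: 0% = DAX1-transfected cells with DMSO and 100% = empty-vector control cells with DMSO; inhibition shows as a rise in luminescence from relieved DAX1 repression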
# Target sequence (P51843 207-470 limits assumed): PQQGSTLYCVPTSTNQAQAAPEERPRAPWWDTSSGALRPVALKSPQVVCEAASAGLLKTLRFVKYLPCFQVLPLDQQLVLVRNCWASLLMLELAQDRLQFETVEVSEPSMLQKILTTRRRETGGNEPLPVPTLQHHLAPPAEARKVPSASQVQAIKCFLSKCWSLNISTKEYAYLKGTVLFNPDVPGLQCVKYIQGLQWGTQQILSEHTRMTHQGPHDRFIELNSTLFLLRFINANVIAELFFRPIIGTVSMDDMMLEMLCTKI
# FXN GAA850 act = frataxin GAA850 promoter activation; AID 540364; activation, % at 6 µM; HEK293 lucGAA850 FXN promoter luciferase reporter, 24 h; percent of 10 µM SAHA response; hit rate 0.56% among 360,000;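 active = activation above the average of all compounds screened plus 3 SD, cutoff fixed separately per campaign, cut at about 7.5% in these data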;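 also: 0% = DMSO wells and 100% = 10 µM SAHA wells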
# hcDAF-12 act = H. contortus DAF-12 activation, primary screen; HEK293 hcDAF-12 lit1-tk-luc reporter, luminescence; 0% DMSO, 100% Δ7-dafachronic acid; activation, % at 6.8 µM; hit rate 1.4% among 370,000; AID 652067;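 active = activation above the mean of all tested compounds plus 3 SD, cut at about 5.5% in these data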;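 also: 100% = response to 3 µM Δ7-dafachronic acid high control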
# Active calls of the source: *; / = not tested or not shown.
SMILES,hgDAF12 agonist,DAX1 inh-1,ssDAF12 agonist,DAX1 inh-2,FXN GAA850 act,hcDAF-12 act
NC(=O)c1ccccc1NC(=O)/C=C/C(=O)O,8.8,0.0,-0.6,2.4,2.0,0.2
Cn1c(CNc2nc3ccccc3n2C)nc2ccccc21,11.2*,1.8,-0.2,-0.2,-0.5,3.3
CCSc1nnc(NC(=O)c2ccco2)s1,4.5,1.2,-0.9,-0.1,1.9,-0.2
COc1ccc(C(=O)Nc2cnccn2)cc1[N+](=O)[O-],3.4,-4.6,-0.9,1.7,-1.9,-0.9
O=C(NCCc1c[nH]c2ccccc12)OCc1cn(-c2ccc(Cl)cc2)nn1,-0.2,-0.9,-1.2,/,/,0.5
CCC(CO)Nc1ccn2nc(-c3cc(OC)c(OC)c(OC)c3)cc2n1 (stereo not drawn),1.0,0.3,-1.4,/,-0.8,0.5
CCOC(=O)C1=C(C)Nc2ccc(C)cc2S1,0.5,-0.1,-0.2,0.4,-2.4,3.8
Nc1[nH]c(C(=O)c2ccccc2)c(-c2ccc(Cl)cc2Cl)c1C(=O)NCCC1=CCCCC1,0.2,/,-1.8,/,/,0.2
COc1ccc(NS(=O)(=O)NC(=O)c2c[nH]c3ccccc23)cc1,1.9,0.3,-0.5,-0.1,-4.1,5.8*
OC12CCCCC1C(c1ccc3c(c1)OCO3)N(Cc1ccccc1F)CC2 (stereo not drawn),-1.3,-0.3,-1.2,-0.1,1.1,0.4
Cc1cc2c(cc1C)-n1nnnc1C(N1CCN(c3ccccn3)CC1)C(c1ccc3c(c1)OCO3)=N2 (stereo not drawn),7.8,0.8,0.3,/,/,6.3*
Cc1cc(NS(=O)(=O)c2ccc(NC(=O)CSc3nnc(-c4cccnc4)n3-c3ccccc3)cc2)nc(C)n1,-0.8,0.1,-0.8,/,/,-1.3
O=C(c1cc(-c2ccc(F)cc2)on1)N1CCCCCC1,12.3*,1.5,-0.4,2.9,4.3,2.4
O=C(NCCc1ccccc1)C1CCC(Cn2c(=O)c3ccccc3n(Cc3cccc(Cl)c3)c2=O)CC1 (stereo not drawn),4.3,0.2,-0.1,6.0*,0.6,2.5
CC(C)c1[nH]nc2c1C(c1ccc(F)cc1)N(Cc1ccccc1)C2=O (stereo not drawn),-0.2,0.2,-1.1,/,/,-1.4
c1ccc(-c2nc3ccccc3[nH]2)cc1,11.9*,4.4*,0.0,2.8,3.1,4.4
O=C(Nc1ccc([N+](=O)[O-])cc1)c1ccccc1F,11.6*,2.0,-0.7,2.0,5.6,1.9
N/C(=N\OC(=O)COc1ccccc1)c1ccncc1,4.4,0.0,-0.7,5.3*,2.5,-1.2
COc1cccc(NC(=O)c2cccc(Cl)c2)c1,12.1*,2.3,-0.2,1.4,2.4,3.6
COc1ccccc1C=NN=Cc1ccccc1OC,1.2,-1.2,1.1*,0.2,-1.1,2.3
O=C(NCc1ccc2c(c1)CCO2)Nc1ccccc1,12.1*,1.8,-1.1,2.9,3.3,0.2
C=CCn1c(SCC(=O)NCCc2ccccc2)nc2c([nH]c3ccccc32)c1=O,1.6,-1.6,1.0*,0.5,2.8,4.8
O=c1c2ccccc2ncn1-c1ccccc1[N+](=O)[O-],-3.4,-0.1,-1.3,2.0,1.6,-1.9
Cc1cc(C)cc(-n2ncc3c2CCCC3NC(=O)c2csnn2)c1 (stereo not drawn),3.7,4.5*,-0.6,1.0,3.0,-4.0
O=c1[nH]c2cc3c(cc2cc1CN(Cc1cccnc1)Cc1nnnn1Cc1ccco1)OCCO3,1.6,0.3,-0.8,0.9,2.6,-0.7
SMILES,hgDAF12 agonist,DAX1 inh-1,ssDAF12 agonist,DAX1 inh-2,FXN GAA850 act,hcDAF-12 act
CCC(=O)Nc1cccc(NC(=O)c2cc3ccccc3o2)c1,10.7*,2.7,-0.8,3.1,4.9,1.8
CSc1ccccc1NC(=O)c1cc(C(C)C)on1,5.5,0.6,0.1,0.7,5.9,6.4*
Cc1ccccc1OCC(=O)Nc1nnc(-c2ccco2)s1,-3.1,-0.3,-0.6,0.9,0.9,-0.5
C=CCN1C(=O)[C@H](CC(=O)NCCCCc2ccccc2)[C@@]2(C(=O)OCC)CCCC=C12,-1.8,-1.6,-1.9,/,/,-1.1
COc1ccc(OCC(=O)Nc2ccc(C(=O)Nc3ccccc3C(=O)O)cc2)cc1,1.3,0.4,-1.0,0.4,-0.3,4.3
O=c1oc2ccccc2cc1-c1ccccc1,5.7,0.8,-0.4,6.0*,4.5,0.0
Nc1[nH]c(C(=O)c2ccccc2)c(-c2ccccc2)c1C(=O)NCCc1c[nH]c2ccccc12,1.6,0.6,0.5,/,/,0.8
COc1ccc(C(=O)NCc2ccc(OCCN(C)C)cc2)cc1OC,-3.6,0.8,-1.6,-0.4,0.1,5.6*
O=C(OCc1ccccc1)[C@H](Cc1ccccc1)NC(=O)[C@@H]1CC=C[C@@H]2CCN(Cc3ccccc3)C(=O)[C@@H]21,-1.2,/,-1.9,/,/,-1.1
